Test results reported in the supplement of paper PMC9950053.
Structures can show the parent of a compound that is named as a salt.

These compounds were tested on Danio rerio larvae (5 dpf) (assay: combined upward orientation toward moving lines (periods 7-14) minus DMSO control (percentage points); higher = more orientation with moving lines than DMSO larvae). Conditions: 10 µM; exposure time: 3 h pre-incubation + 3 h imaging.
Description: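 Wild-type 5 dpf zebrafish larvae (n=48 per drug, 96-well plates, 28.5 °C) were exposed to Tocris FDA-approved library compounds at 10 µM (0.1% DMSO) for 3 h before and 3 h during imaging. Images were taken every 6 s during visual and acoustic stimuli, and larvae were tracked with Z-LaP Tracker. Each measure is the treated-group mean minus the DMSO control mean (n=844), in percentage points. This mapping covers compounds with 5-character plate codes.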

Row | SMILES | combined upward orientation toward moving lines
1 | NS(=O)(=O)c1cc2c(cc1Cl)NC(C1CC3C=CC1C3)NS2(=O)=O (configuration not stated) [Cyclothiazide] | -2.57
2 | CCc1nc(N)nc(N)c1-c1ccc(Cl)cc1 [Pyrimethamine] | 7.4
3 | CN(C)C(=N)NC(=N)N [Metformin hydrochloride] | 1.11
4 | COc1cc2nccc(Oc3ccc(NC(=O)C4(C(=O)Nc5ccc(F)cc5)CC4)cc3)c2cc1OC | -10.5
5 | CC(C)OC(=O)C(C)(C)Oc1ccc(C(=O)c2ccc(Cl)cc2)cc1 [Fenofibrate] | 6.13
6 | CNCc1ccc(-c2[nH]c3cc(F)cc4c3c2CCNC4=O)cc1 [Rucaparib camsylate] | 2
7 | C[C@H]1O[C@H](O[C@H]2[C@H](O)[C@@H](O)[C@@H](O[C@H]3[C@H](O)[C@@H](O)C(O)O[C@@H]3CO)O[C@@H]2CO)[C@H](O)[C@@H](O)[C@@H]1N[C@H]1C=C(CO)[C@@H](O)[C@H](O)[C@H]1O (some centres not stated) [Acarbose] | 4.65
8 | O=c1n(CCCN2CCN(c3cccc(Cl)c3)CC2)nc2ccccn12 [Trazodone hydrochloride] | -3.19
9 | CCCc1nn(C)c2c(=O)[nH]c(-c3cc(S(=O)(=O)N4CCN(C)CC4)ccc3OCC)nc12 [Sildenafil citrate] | 0.372
10 | CNC(=O)c1cc(Oc2ccc(NC(=O)Nc3ccc(Cl)c(C(F)(F)F)c3)cc2)ccn1 [Sorafenib] | -23.2
11 | NC(=O)OCC(COC(N)=O)c1ccccc1 [Felbamate] | 4.58
12 | N#Cc1ccc2[nH]cc(CCCCN3CCN(c4ccc5oc(C(N)=O)cc5c4)CC3)c2c1 [Vilazodone hydrochloride] | -4.15
13 | COCCc1ccc(OCC(O)CNC(C)C)cc1 (configuration not stated) [Metoprolol tartrate] | -3.38
14 | COc1ccccc1OCC(O)CN1CCN(CC(=O)Nc2c(C)cccc2C)CC1 (configuration not stated) [Ranolazine dihydrochloride] | 4.03
15 | CC(C)COCC(CN(Cc1ccccc1)c1ccccc1)N1CCCC1 (configuration not stated) [Bepridil hydrochloride] | 3.56
16 | CCCC1O[C@@H]2C[C@H]3[C@@H]4CCC5=CC(=O)C=C[C@]5(C)[C@H]4[C@@H](O)C[C@]3(C)[C@]2(C(=O)CO)O1 (some centres not stated) [Budesonide] | 0.263
17 | OCCN1C[C@H](O)[C@@H](O)[C@H](O)[C@H]1CO [Miglitol] | -1.58
18 | Cc1cc2c(s1)Nc1ccccc1N=C2N1CCN(C)CC1 [Olanzapine] | 3.25
19 | COc1cc(N)c(Cl)cc1C(=O)NC1CCN(CCCOc2ccc(F)cc2)CC1OC (configuration not stated) [Cisapride] | -4.69

Row | SMILES | combined upward orientation toward moving lines
20 | CCCCCCCN(CC)CCCC(O)c1ccc(NS(C)(=O)=O)cc1 (configuration not stated) [Ibutilide hemifumarate] | -0.0944
21 | CC(=O)Oc1cc2c(s1)CCN(C(C(=O)C1CC1)c1ccccc1F)C2 (configuration not stated) [Prasugrel] | -5.5
22 | C[C@@H]1C[C@H]2[C@@H]3CCC4=CC(=O)C=C[C@]4(C)[C@@]3(F)[C@@H](O)C[C@]2(C)[C@@]1(O)C(=O)CO [Dexamethasone] | -5.03
23 | C#CCN[C@@H]1CCc2ccccc21 [Rasagiline mesylate] | -1.34
24 | CNS(=O)(=O)Cc1ccc2[nH]cc(CCN(C)C)c2c1 [Sumatriptan succinate] | -8.09
25 | O=C1CCc2ccc(OCCCCN3CCN(c4cccc(Cl)c4Cl)CC3)cc2N1 [Aripiprazole] | -7.24
26 | OCc1cc(C(O)CNCCCCCCOCCCCc2ccccc2)ccc1O (configuration not stated) [Salmeterol xinafoate] | -1.98
27 | COc1ccccc1Oc1c(NS(=O)(=O)c2ccc(C(C)(C)C)cc2)nc(-c2ncccn2)nc1OCCO [Bosentan] | -0.697
28 | CC[C@H]1OC(=O)[C@H](C)[C@@H](O[C@H]2C[C@@](C)(OC)[C@@H](O)[C@H](C)O2)[C@H](C)[C@@H](O[C@@H]2O[C@H](C)C[C@H](N(C)C)[C@H]2O)[C@](C)(O)C[C@@H](C)CN(C)[C@H](C)[C@@H](O)[C@]1(C)O [Azithromycin] | -3.81
29 | CC(C)(C(=O)O)c1ccc(C(O)CCCN2CCC(C(O)(c3ccccc3)c3ccccc3)CC2)cc1 (configuration not stated) [Fexofenadine hydrochloride] | 1.12
30 | OC(c1cc(C(F)(F)F)nc2c(C(F)(F)F)cccc12)C1CCCCN1 (configuration not stated) [Mefloquine hydrochloride] | 5.79
31 | CC(=O)Nc1ccc(O)cc1 [Acetaminophen] | -1.22
32 | CN(C)CCc1c[nH]c2ccc(C[C@H]3COC(=O)N3)cc12 [Zolmitriptan] | -1.47
33 | Clc1ccc2nsnc2c1NC1=NCCN1 [Tizanidine hydrochloride] | -5.19
34 | COc1cc([C@@H]2c3cc4c(cc3[C@@H](O[C@@H]3O[C@@H]5CO[C@@H](C)O[C@H]5[C@H](O)[C@H]3O)[C@H]3COC(=O)[C@H]23)OCO4)cc(OC)c1O [Etoposide] | -2.65
35 | N#C[C@@H]1C[C@@H]2C[C@@H]2N1C(=O)[C@@H](N)C12CC3CC(CC(O)(C3)C1)C2 [Saxagliptin hydrochloride] | -3.59
36 | CN[C@H]1CC[C@@H](c2ccc(Cl)c(Cl)c2)c2ccccc21 [Sertraline hydrochloride] | -5.13
37 | O=C(O)C[C@H](O)C[C@H](O)/C=C/c1c(C2CC2)nc2ccccc2c1-c1ccc(F)cc1 [Pitavastatin calcium] | 2.14
